Experimental findings from PubChem BioAssay are described below.

A short description of assay [1]: inhibitors of TNFa-induced NFkB p65 translocation, primary screen, imaging, HUVEC, MLSMR starter and 10KST1 sets (AID 438).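 Also: compound added about 3h40 before a 20 min TNFalpha stimulation.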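 As to inhibition: signal is the nuclear over cytoplasmic p65 intensity ratio per well.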 The note with it: HUVEC TNFa-induced p65 nuclear translocation; cell count: measured here: nuclei count (cytotoxicity indicator), at 2.08 µM; inhibition: at 2 µM, stronger effect = higher value, 0% TNFa-plus-vehicle, 100% no-TNFa wells.
Assay [2] can be described thus: inhibitors of mutant huntingtin aggregation, primary screen, imaging, exon1htt(103Q)mCFP cells, high-content imaging (AID 483;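 active = visual image review flags a hit and inhibition of aggregation exceeds 20%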;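 also: compound exposure lasted 3 days before fixation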;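 as to nuclei count: percent of the per-plate median nuclei count of sample wells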). The note with it: exon1htt(103Q)mCFP cell line, aggregate imaging, at 2 µM; inhibition of aggregation: stronger effect = higher value; nuclei count: measured here: cell count, toxicity.
Assay [3] is described as follows: inhibitors of E-selectin induction by TNFa, primary screen, imaging, HUVEC, immunofluorescence, MLSMR starter and 10KST1 sets (AID 487;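 active = visually confirmed hit in the image check and inhibition above 20%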;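 as to inhibition: signal is fraction of cell area covered by stained E-selectin grains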;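 as to nuclei count: 100% = median nuclei count of all wells on the same plate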). The note with it: HUVEC TNFalpha-induced E-selectin immunofluorescence imaging, at 2 µM; inhibition: stronger effect = higher value; nuclei count: measured here: cell number, toxicity.
The target in assay [4] is Voltage-gated potassium channel subunit beta-2 (Rattus norvegicus) (UniProt P62483). Put plainly: KvBeta enzyme negative modulators, primary screen, biochemical, NADPH fluorescence (AID 622;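 active = fluorescence slope higher than the sample average by over 3 SD, cut at about -0.22 in these data, passing the limit was not always enough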;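 also: slope of raw intensity against log time taken from 70 to 1610 s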). The conditions noted are these: recombinant KvBeta, 4-cyanobenzaldehyde reduction, at 10 µM, stronger effect = higher value.
Voltage-gated potassium channel subunit beta-2 (Rattus norvegicus), sequence (P62483 whole entry, looked up): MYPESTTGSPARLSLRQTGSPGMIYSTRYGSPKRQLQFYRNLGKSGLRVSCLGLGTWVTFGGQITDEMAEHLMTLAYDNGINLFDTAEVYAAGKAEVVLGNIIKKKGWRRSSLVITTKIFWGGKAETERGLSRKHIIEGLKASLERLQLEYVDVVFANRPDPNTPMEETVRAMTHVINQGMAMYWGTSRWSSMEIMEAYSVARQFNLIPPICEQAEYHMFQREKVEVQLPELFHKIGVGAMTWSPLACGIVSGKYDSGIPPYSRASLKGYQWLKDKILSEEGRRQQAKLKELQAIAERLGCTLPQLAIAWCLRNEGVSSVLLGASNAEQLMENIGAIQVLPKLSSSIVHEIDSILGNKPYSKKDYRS
Assay [5] shares this target. Description: KvBeta positive modulators, primary screen, biochemical, NADPH fluorescence (AID 623;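 active = NADPH fluorescence slope more negative than the mean of all samples by about 3 SD, 99.7% confidence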;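 also: fluorescence intensity change per second fitted from 20 to 320 s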). The note with it: Recombinant KvBeta, NADPH fluorescence decrease slope, 10 min; at 10 µM; stronger effect = lower value.
Assay [6] concerns the target Alpha-2C adrenergic receptor (Homo sapiens) (UniProt P18825). Description: modulators of alpha2C/GIRK thallium flux, primary screen, cell-based, HEK293 alpha2C/GIRK1/2 (AID 624;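 active = fluorescence slope after compound addition differing from the mean of all screened samples at 99.7% confidence, in either direction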;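 also: slope of fluorescence ratio to pre-addition baseline per second over 15 to 24 s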). The note with it: thallium flux BTC fluorescence, at 10 µM, actives lie on both sides.
The nature of assay [7]: inhibitors of Sendai virus-induced IRF3 signaling, primary screen, TLR/RLR signaling modifier project, cell-based, Sendai virus stimulus, luciferase, 10K MLSCN set (AID 602276;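 active = inhibition at or above 50% at 10 µM; inactive = inhibition below 50%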;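 also: firefly luciferase from ISG56 promoter only with Renilla not read in this screen; 0% = Sendai virus plus DMSO and 100% = medium plus DMSO without virus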). The note with it: HEK293 RL24 IRF3 luciferase reporter, at 10 µM, stronger effect = higher value.
The nature of assay [8]: inhibitors of poly I:C-induced TLR3 signaling, primary screen, cell-based, poly I:C stimulus, luciferase, 10K MLSCN set (AID 602277;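 active = inhibition of the reporter signal at or above 50%; inactive = inhibition below 50%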). The note with it: HEK293-TLR3 RL24 IRF3 luciferase reporter, at 10 µM, stronger effect = higher value.

Molecules are shown by their SMILES. Active and inactive are the calls of the source.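 The calls were made as follows, unless noted: active = inhibition above 20% together with a positive visual image hit; inconclusive = visual image hit but inhibition not above 20%; inactive = no visual image hit.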

Alpha-2C adrenergic receptor (Homo sapiens), sequence (P18825 whole entry, looked up): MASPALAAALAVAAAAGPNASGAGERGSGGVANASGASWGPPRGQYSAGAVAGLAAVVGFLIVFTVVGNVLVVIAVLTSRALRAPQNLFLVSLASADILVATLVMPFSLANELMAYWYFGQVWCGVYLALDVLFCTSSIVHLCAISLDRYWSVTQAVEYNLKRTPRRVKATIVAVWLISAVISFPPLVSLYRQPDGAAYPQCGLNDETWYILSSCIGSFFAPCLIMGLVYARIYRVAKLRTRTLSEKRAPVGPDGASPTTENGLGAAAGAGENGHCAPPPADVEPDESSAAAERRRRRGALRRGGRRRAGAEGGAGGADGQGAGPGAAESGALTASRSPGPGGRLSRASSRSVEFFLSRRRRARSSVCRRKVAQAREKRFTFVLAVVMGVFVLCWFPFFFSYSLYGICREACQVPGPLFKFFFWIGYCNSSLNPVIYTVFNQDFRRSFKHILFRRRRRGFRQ

Usually inhibition stands for the change of the read-out against control, counted positive when it falls. As to `CC1=CC2=C(OC1N(C)C)c1cccc3cccc(c13)C2=O` (centres undefined), the cell count in assay [1] amounted to 277. Also, the inhibition in assay [1] was 23.4% (active); in assay [3], 46.7% (inactive); in assay [7], 5.12% (inactive); in assay [8], -3.5% (inactive). Also, the inhibition of aggregation in assay [2] was 3.4% (inactive). The results for the nuclei count in assay [2] and in assay [3] were 96.5% and 100%, respectively. In addition, the fluorescence slope in assay [4] is -0.493 (inactive). In addition, in assay [5], the NADPH fluorescence slope was 2e-06 (inactive). For the same compound, the slope in assay [6] was 0.00351 (inactive).

Turning to `O=C1C2C3C=CC(C3)C2C(=O)N1c1cccc(N2C(=O)C3C4C=CC(C4)C3C2=O)n1` (centres undefined), the cell count in assay [1] was 227. In addition, the inhibition in assay [1] was 8.4% (inactive); in assay [3], -160% (inactive); in assay [7], 3.37% (inactive); in assay [8] it was 21.6% (inactive). The inhibition of aggregation in assay [2] was -5.5% (inactive). Besides, the nuclei count in assay [2] came out at 109%; in assay [3], 137%. The fluorescence slope in assay [4] was -0.549 (inactive). Besides, the NADPH fluorescence slope in assay [5] was -1.2e-05 (inactive). The slope in assay [6] is 0.00682 (inactive).

Take `CCCCCCn1c(SCC(=O)OC)nc2c1c(=O)[nH]c(=O)n2C`: the cell count in assay [1] was found to be 502. The inhibition in assay [1] is -5.9% (inactive); in assay [3] it was 5% (inactive); in assay [7], 9.4% (inactive); in assay [8], 31.6% (inactive). In assay [2], the inhibition of aggregation was 25.4% (inactive). For the same compound, the figures for the nuclei count in assay [2] and in assay [3] were 71.7% and 91.4%, respectively. Also, in assay [4], the fluorescence slope was -0.42 (inactive). Moreover, the NADPH fluorescence slope in assay [5] is -5.2e-05 (inactive). For the same compound, in assay [6], the slope was 0.00477 (inactive).

For `Cc1ccc(C)c(NS(=O)(=O)c2ccc(NC(=O)c3ccco3)cc2)c1`, the cell count in assay [1] is 476. In addition, the inhibition in assay [1] was 13.3% (inactive); in assay [3], -15.1% (inactive); in assay [7] it was 0.316% (inactive); in assay [8], 11.1% (inactive). Moreover, in assay [2], the inhibition of aggregation was 4.7% (inactive). The nuclei count in assay [2] amounted to 111%; in assay [3], 109%. The fluorescence slope in assay [4] was -0.335 (inactive). In assay [5], the NADPH fluorescence slope is -3.2e-05 (inactive). For the same compound, in assay [6], the slope was 0.00608 (inactive).

For `COc1ccc(OC)c(C2C(C(=O)Nc3cccnc3)=C(C)NC3=C2C(=O)CCC3)c1` (centres undefined), the cell count in assay [1] was 353. Also, the inhibition in assay [1] is -7% (inactive); in assay [3], -64% (inactive); in assay [7], 3.04% (inactive); in assay [8], 25% (inactive). In assay [2], the inhibition of aggregation was 2.3% (inactive). For the same compound, the nuclei count amounted to 103% in assay [2] and 131% in assay [3]. Also, in assay [4], the fluorescence slope was -0.379 (inactive). For the same compound, in assay [5], the NADPH fluorescence slope is 2.2e-05 (inactive). Further, the slope in assay [6] is 0.00554 (inactive).

Turning to `Cc1ccc(Br)cc1S(=O)(=O)N1CCN(c2ccccc2)CC1`, the cell count in assay [1] worked out at 391. In addition, the inhibition was -2.2% (inactive) in assay [1], -51.5% (inactive) in assay [3], 5.17% (inactive) in assay [7] and 31.3% (inactive) in assay [8]. In addition, the inhibition of aggregation in assay [2] was -16% (inactive). In addition, the results for the nuclei count in assay [2] and in assay [3] were 108% and 129%, respectively. Also, in assay [4], the fluorescence slope was -0.463 (inactive). In assay [5], the NADPH fluorescence slope is -1.8e-05 (inactive). Besides, the slope in assay [6] was 0.0036 (inactive).

With `CC(=O)C1=C(C)Nc2ncnn2C1c1cccc(OCc2ccccc2)c1` (centres undefined), the cell count in assay [1] amounted to 610. For the same compound, the inhibition in assay [1] was 0% (inactive); in assay [3], -51.7% (inactive); in assay [7] it was 11.8% (inactive); in assay [8], 29% (inactive). The inhibition of aggregation in assay [2] is 2.1% (inactive). Also, the nuclei count in assay [2] turned out to be 103%; in assay [3] it was 122%. Besides, in assay [4], the fluorescence slope is -0.559 (inactive). Further, the NADPH fluorescence slope in assay [5] is 4.9e-06 (inactive). For the same compound, the slope in assay [6] is 0.0069 (inactive).

With `O=C(NCc1ccco1)c1csc(Nc2ccccc2Cl)n1`, the cell count in assay [1] is 484. Further, the inhibition in assay [1] is -6.2% (inactive); in assay [3] it was -144% (inactive); in assay [7], -50.5% (inactive); in assay [8] it was -12.9% (inactive). The inhibition of aggregation in assay [2] is -0.3% (inactive). The figures for the nuclei count in assay [2] and in assay [3] were 118% and 233%, respectively. Besides, the fluorescence slope in assay [4] is -0.503 (inactive). Besides, the NADPH fluorescence slope in assay [5] was -3.4e-05 (inactive). Also, in assay [6], the slope was 0.0062 (inactive).

As for `O=c1[nH]c(SCc2ccccc2Cl)nc2c1CCCC2`, in assay [1], the cell count is 447. For the same compound, the inhibition in assay [1] is -14.3% (inactive); in assay [3], -49.4% (inactive); in assay [7], 10.6% (inactive); in assay [8] it was 4.88% (inactive). In addition, the inhibition of aggregation in assay [2] is 36.1% (inactive). Also, the results for the nuclei count in assay [2] and in assay [3] were 77.2% and 111%, respectively. Moreover, the fluorescence slope in assay [4] was -0.295 (inactive). For the same compound, the NADPH fluorescence slope in assay [5] is -2.4e-06 (inactive). Further, the slope in assay [6] is 0.00421 (inactive).

Consider `Cc1nc2ccc(S(=O)(=O)NC(C(=O)Nc3nccs3)C(C)C)cc2s1` (centres undefined), for which the cell count in assay [1] amounted to 549. In addition, the inhibition in assay [1] is -6.2% (inactive); in assay [3], -17.1% (inactive); in assay [7], 13.6% (inactive); in assay [8] it was 30.5% (inactive). For the same compound, the inhibition of aggregation in assay [2] was -4.4% (inactive). In addition, the nuclei count in assay [2] came out at 95.9%; in assay [3], 120%. For the same compound, the fluorescence slope in assay [4] is -0.589 (inactive). Also, the NADPH fluorescence slope in assay [5] was -2.2e-05 (inactive). In addition, in assay [6], the slope was 0.00646 (inactive).

With `O=C1c2ccccc2C(=O)N1CCC(=O)N1CCc2ccccc21`, the cell count in assay [1] worked out at 359. In addition, the inhibition was 5.9% (inactive) in assay [1], -71.6% (inactive) in assay [3], -1.4% (inactive) in assay [7] and -26.2% (inactive) in assay [8]. In addition, the inhibition of aggregation in assay [2] was 22.4% (inactive). Also, the nuclei count turned out to be 92.8% in assay [2] and 109% in assay [3]. The fluorescence slope in assay [4] was -0.393 (inactive). Moreover, the NADPH fluorescence slope in assay [5] is -2.1e-05 (inactive). In assay [6], the slope was 0.005 (inactive).

Take `Cc1ccccc1CN1CCN(CC(=O)NCc2ccccc2)C1=O`: in assay [1], the cell count is 518. Moreover, the inhibition was -20.8% (inactive) in assay [1], -45.7% (inactive) in assay [3], 2.1% (inactive) in assay [7] and 24.6% (inactive) in assay [8]. Further, the inhibition of aggregation in assay [2] was -45.2% (inactive). Moreover, the values for the nuclei count in assay [2] and in assay [3] were 97.7% and 114%, respectively. Further, in assay [4], the fluorescence slope is -0.42 (inactive). In assay [5], the NADPH fluorescence slope is -0.000111 (inactive). The slope in assay [6] was 0.00614 (inactive).

As to `CCc1[nH]nc2c1C(c1cccc(OC(=O)N3CCOCC3)c1)C(C#N)=C(N)O2` (centres undefined), the cell count in assay [1] is 393. Besides, the inhibition in assay [1] was -20.5% (inactive); in assay [3], 9.4% (inactive); in assay [7], 20.6% (inactive); in assay [8], 22.7% (inactive). The inhibition of aggregation in assay [2] was -8.9% (inactive). The nuclei count in assay [2] is 98.5%; in assay [3] it was 87.2%. In assay [4], the fluorescence slope was -0.563 (inactive). In addition, the NADPH fluorescence slope in assay [5] was -2e-05 (inactive). In addition, the slope in assay [6] was 0.00573 (inactive).

Take `CC1=C(C(N)=O)C(c2ccncc2)n2nc(-c3ccccc3Cl)nc2N1` (centres undefined): the cell count in assay [1] stood at 617. In addition, the inhibition in assay [1] is 0% (inactive); in assay [3], -1.2% (inactive); in assay [7] it was 3.63% (inactive); in assay [8], 21.9% (inactive). For the same compound, in assay [2], the inhibition of aggregation was 5.7% (inactive). In addition, the nuclei count in assay [2] was determined as 92.1%; in assay [3], 109%. Also, the fluorescence slope in assay [4] was -0.528 (inactive). In addition, the NADPH fluorescence slope in assay [5] is -2.9e-05 (inactive). The slope in assay [6] was 0.00735 (inactive).
